About 1,400 (0.41%) of roughly 340,000 compounds were called active.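 The calls were made as follows: active = response above a set limit, near 3 SD of response in nonfluorescent compounds (cut at about 42% in these data); inactive = the rest.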 The full list was thinned out, with actives kept by preference.

Chain of Beta-2 adrenergic receptor (Homo sapiens) (P07550 whole entry, looked up): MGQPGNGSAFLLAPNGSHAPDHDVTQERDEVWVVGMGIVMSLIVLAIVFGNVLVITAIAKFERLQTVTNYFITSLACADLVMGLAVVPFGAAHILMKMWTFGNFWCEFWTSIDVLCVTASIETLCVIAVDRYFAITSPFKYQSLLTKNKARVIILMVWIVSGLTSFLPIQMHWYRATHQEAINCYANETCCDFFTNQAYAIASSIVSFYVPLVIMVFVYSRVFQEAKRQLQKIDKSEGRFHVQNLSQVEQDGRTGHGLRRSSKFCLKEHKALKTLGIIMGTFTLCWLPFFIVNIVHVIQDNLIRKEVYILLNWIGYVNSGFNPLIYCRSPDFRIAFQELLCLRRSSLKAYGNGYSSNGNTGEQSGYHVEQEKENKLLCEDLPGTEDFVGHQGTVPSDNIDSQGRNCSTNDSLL

This experiment concerns the target Beta-2 adrenergic receptor (Homo sapiens) (UniProt P07550). The experiment can be described thus: agonist-induced loss of surface beta2AR – cell-based, FAP fluorogen, flow cytometry, primary screen (AID 504454). To be noted: Am2.2-beta2AR cells, FAP receptor internalization, active compounds read high, concentration not given here.
For the compound `CCC(=O)c1ccc(OCC(=O)N2CCN(CC(=O)Nc3ccc(C)cc3)CC2)cc1`, the response was 80.6% (active).

As to `O=C1NC(=O)N(CCc2ccc(F)cc2)C(=O)/C1=C/C=C/c1ccccc1`, the response was 18.2% (inactive).

As to `CN1CCC[C@@H]1CCO[C@](C)(c1ccccc1)c1ccc(Cl)cc1`, the response is 7.46% (inactive).

As to `O=C1NC(=O)N(Cc2ccco2)C(=O)/C1=C\c1ccc(-c2ccc(F)cc2)o1`, the response was 47.3% (active). Regarding `C[C@]12CCC3C(CC[C@H]4[C@H](O)[C@H](O)CC[C@]34C)C1CCC2=O` (stereo not given in full), the response was 0.88% (inactive). Consider `Cc1ccc(C(C)C)c(OCC(=O)N2CCN(CC(=O)N3CCOCC3)CC2)c1`, for which the response was 1.49% (inactive). In the case of `CCC(=O)CC(c1ccc([N+](=O)[O-])cc1)c1c(O)c2ccccc2oc1=O` (stereo not given), the response was 8.6% (inactive).

Regarding `O=C(N/N=C/c1c(O)n(C2CC2)c(=S)[nH]c1=O)c1ccccc1Cl`, the response was -2.3% (inactive). Take `CCCC(C)n1[nH]c(=O)c2c1NC(=O)CSC2c1ccc(OC)c(OC)c1` (stereo not given): the response was -2.18% (inactive).

Regarding `COc1ccc(N2C(=O)/C(=C/c3ccco3)C(=O)NC2=S)cc1`, the response is 11.6% (inactive). Regarding `CCN(N=Nc1nonc1OC)c1nonc1OC`, the response is -1.92% (inactive). Consider `COc1ccc(C(=O)CC2C(=O)N(C)C(=O)N(C)C2=O)cc1`, for which the response was 8.45% (inactive). In the case of `NC(=O)Nc1cccc(C(F)(F)F)c1`, the response is -1.13% (inactive). Turning to `O=C(N/N=C/c1c(O)n(Cc2ccccc2)c(=O)[nH]c1=O)c1ccccc1`, the response is -4.99% (inactive).

With `Cc1ccc2c(c1)C1CN(C)CCC1N2C(=O)Cn1nnc(-c2ccccc2F)n1` (stereo not given), the response is 3.52% (inactive). Under `O=C(N/N=C/c1c(O)n(C2CC2)c(=S)[nH]c1=O)c1ccccc1` stands 88.2% (active); under `Cc1ccc(N2C(=O)NC(=O)C(CCc3ccncc3)(Cc3cccc(Cl)c3Cl)C2=O)cc1` (stereo not given), -11.4% (inactive); under `CCc1ccc(OCC(=O)N2CCN(CC(=O)Nc3ccccc3Cl)CC2)cc1`, 1.84% (inactive). `O=C1NC(=O)C(CCc2ccccn2)(Cc2cccc(Cl)c2Cl)C(=O)N1c1ccc(Br)cc1` (stereo not given): the response was 51.1% (active). For `Cc1c(Oc2cc(NN3CCCCC3)c([N+](=O)[O-])cc2[N+](=O)[O-])cccc1[N+](=O)[O-]` the value was -2.15% (inactive).

Values taken from PubChem BioAssay AID504454 (NMMLSC, 2011).
